# ± gives the standard deviation of the averaged measurements. Whole data set: some 4,100 sequences, median “relative kcat/Km (krel) vs genomic leader AAAGAU” near 1.7, cut for the highest 2% near 6.5. The sample as a whole holds a higher share of the highest values than the screen did.
# Target: T1, E. coli RNase P holoenzyme (M1 P RNA + rnpA protein) (UniProt P0A7Y8)
# T1 sequence: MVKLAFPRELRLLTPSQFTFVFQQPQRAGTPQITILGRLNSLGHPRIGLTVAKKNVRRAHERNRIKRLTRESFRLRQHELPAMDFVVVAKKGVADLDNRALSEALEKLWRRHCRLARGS
# Test: relative kcat/Km (krel) vs genomic leader AAAGAU (relative (reference leader = 1)); higher = faster RNase P cleavage
# Procedure: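 HTS-Kin: a pool of ptRNA-Met (21C construct) with all 4096 combinations of 5' leader nucleotides N(-6) to N(-1) was processed in vitro by E. coli RNase P (P RNA + rnpA/C5 protein) under multiple-turnover conditions at 37 C, pH 8, 17.5 mM MgCl2. Residual substrate was Illumina-sequenced at several fractions reacted, and relative kcat/Km (krel) was computed by internal competition kinetics, calibrated to the genomic leader (AAAGAU = 1). The listed hexamer is the varied N(-6)..N(-1) leader (DNA letters), and it sits between a fixed 5' stem-loop flank (GCAUGCACGAAAGUGCGUGCUAUGAA) and the mature tRNA-Met starting GGCUACGUAGCUCAGUUGG. Two technical replicates are averaged.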
# [1] = fraction of substrate reacted: ~26-29% (28.66% repeat 1, 26.4% repeat 2)
# [2] = fraction of substrate reacted: ~9-10% (9.79% repeat 1, 9.1% repeat 2)
# [3] = fraction of substrate reacted: ~13-16% (15.68% repeat 1, 13.17% repeat 2)
Sequence,relative kcat/Km [1],relative kcat/Km [2],relative kcat/Km [3]
TCGTCC,6.93 ± 3.5,3.8 ± 0.41,5.03 ± 1.6
TACCAT,7.73 ± 3.6,3.78 ± 1.5,5.08 ± 1.6
CTGCGG,0.674 ± 0.39,,0.228 ± 0.042
AAATTC,2.34 ± 0.6,2.35 ± 1.4,1.98 ± 0.19
CCACTT,1.91 ± 0.31,1.71 ± 0.26,0.873 ± 0.61
GGTAAC,2.64 ± 1.5,1.47 ± 0.022,1.618 ± 0.0045
GACGAC,7.89 ± 2.8,3.35 ± 0.49,5.87 ± 1.6
CCTCCT,1.29 ± 0.79,2.08 ± 1.7,1.23 ± 0.17
AATACA,2.02 ± 0.66,1.91 ± 0.78,1.7 ± 0.041
AACAAC,4.45 ± 1.8,2.99 ± 0.85,3.22 ± 0.17
CCTTTA,2.25 ± 0.99,1.51 ± 0.63,1.47 ± 0.27
TTATAT,8.54 ± 4,4.62 ± 2,5.95 ± 0.72
CGCGCA,3.31 ± 0.91,1.86 ± 0.068,2.64 ± 0.045
CACAAT,6.78 ± 2.9,3.85 ± 1.2,4.61 ± 0.51
CAAAGC,1.94 ± 1.2,1.07 ± 0.26,1.12 ± 1.1
TGCCAT,4.45 ± 1.8,2.8 ± 0.93,2.89 ± 0.61
TTAAGA,3.88 ± 1.5,1.95 ± 0.61,2.89 ± 0.47
TTTAAA,5.35 ± 2.1,3.37 ± 1.6,3.88 ± 0.2
CTTTTT,4.46 ± 1.3,2.99 ± 1.5,3.27 ± 0.75
TTCATT,9.68 ± 4.2,4.9 ± 1.8,6.77 ± 1.4
CACACT,4.82 ± 1.5,2.56 ± 0.39,3.16 ± 0.72
TTCTCT,8.57 ± 3.4,4.43 ± 1.1,6.17 ± 1.4
CTCTGA,6.63 ± 1.7,4.13 ± 2,4.61 ± 0.58
TCTCAT,6.39 ± 2.9,3.52 ± 0.79,4.87 ± 1.2

Sequence,relative kcat/Km [1],relative kcat/Km [2],relative kcat/Km [3]
TACTTA,5.63 ± 2.6,3.1 ± 0.66,4.1 ± 0.88
ATAGGT,2.15 ± 1.4,,
TTTCAG,3.23 ± 0.79,2.51 ± 2.3,1.83 ± 0.22
AACGTG,0.741 ± 0.57,,
TCACAT,6.08 ± 2.7,3.6 ± 1.2,4.18 ± 0.55
AGTTTA,4.93 ± 2.3,2.86 ± 0.36,3.18 ± 0.34
GGTCAA,1.83 ± 1.1,0.981 ± 0.11,1.45 ± 0.14
AGCCTA,2.57 ± 0.69,2.05 ± 0.87,1.97 ± 0.57
GTTTAC,7.14 ± 3,3.75 ± 0.76,4.65 ± 0.88
ATCACC,5.67 ± 2,3.18 ± 0.62,3.68 ± 1
GACCAT,5.96 ± 1.9,3.62 ± 2.1,3.91 ± 0.13
TACAAC,7.11 ± 3,3.75 ± 1.9,5.24 ± 0.76
GGAGCT,1.64 ± 0.58,1.22 ± 0.62,0.705 ± 0.57
TATACA,3.02 ± 1.8,1.36 ± 0.29,2.13 ± 0.035
TTCGAC,10.2 ± 4.3,5.66 ± 1.9,7.11 ± 1.7
GGCTAA,3.19 ± 0.8,2.12 ± 0.85,2.32 ± 0.78
TTCCCT,6.18 ± 2.6,3.18 ± 0.59,4.37 ± 1.1
TATGTG,0.506 ± 0.12,,
TTCGCT,4.56 ± 1.4,2.88 ± 1.4,3.06 ± 0.21
TATTAG,4.43 ± 1.4,2.38 ± 2.3,2.95 ± 0.03
AATGAA,2.72 ± 0.88,2.18 ± 1.1,2.14 ± 0.073
GTCGCG,3.47 ± 0.87,2.3 ± 2.2,1.77 ± 0.36
GTCCAT,9.1 ± 4.4,4.26 ± 0.8,6.41 ± 1.5
AAATCT,2.8 ± 0.68,1.86 ± 0.61,2.09 ± 0.095

# — the supplement of paper PMC9433436
